Bioassay records from PubChem.
SIRT5 inh: inhibitors of human sirtuin-5 desuccinylase; Q9NXA8; Purified SirT5, succinyl-peptide AMC, trypsin-coupled fluorescence; inhibition, % at 15 µM; 1.1% of 330,000 active; AID 652115; in the data active = inhibition above about 15%
FGF22 binding: shifts melting point of recombinant human FGF22 | 1.5% of 340,000 active | AID 651658 | activity (Tm shift, normalised), % at 9.99 µM | recombinant FGF22 thermal shift, SYPRO orange fluorescence; percent of sucrose octasulfate shift, DMSO zero;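 active = mean Tm shift, scaled 0 neutral to 100 positive control, at about 1.3% or above, every replicate too, limit read from the data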
CASP6 VEID inh: blocks human caspase-6 cleavage activity. purified caspase-6, Z-VEID-R110 cleavage fluorescence. inhibition, % at 12.5 µM. 0.53% of 350,000 active;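 active = mean inhibition across replicates at least about 35%, with every replicate also reaching that limit, limit read from the data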;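 note: 0% = median of neutral control wells and 100% = no fluorescence left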
INS-1E GSIS act: GLuc luminescence reporter in INS-1E cells, primary screen for activators of glucose-dependent secretion of insulin; activation, % at 16.6 µM; 0.61% of 370,000 active; INS-1E GLuc reporter insulin secretion, 2-3 h;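 active = lowest replicate activation of at least 40%, so every replicate reaches that level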;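 note: 0% = median of neutral control wells and 100% = median of IBMX positive control wells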
ERAP1 HTS inh: blocks human ERAP1 aminopeptidase activity; Q9NZ08; recombinant ERAP1, Leu-AMC fluorescence, 60 min; inhibition, % at 10.7 µM; 0.15% of 340,000 active;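 active = mean replicate inhibition of at least 30%, or all replicates individually reaching that 30% level; inactive = mean below 30% and not every replicate reaching it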;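 note: 0% = neutral control wells and 100% = L-leucinethiol positive control wells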
Starred values were filed as active, the others as inactive. Hits are enriched below; roughly 3.3% of the tested compounds scored in any of these assays.

For Cc1ccc(S(=O)(=O)N(C)C[C@@H]2OCCCC[C@@H](C)Oc3ccc(NS(=O)(=O)c4ccc(F)cc4)cc3C(=O)N([C@@H](C)CO)C[C@@H]2C)cc1 the results were SIRT5 inh 29.1*, FGF22 binding 0.0, CASP6 VEID inh 1.5, INS-1E GSIS act -0.8 and ERAP1 HTS inh 2.4.
For CCOc1ncccc1C(=O)Nc1ccc(S(=O)(=O)Nc2nccs2)cc1 the results were SIRT5 inh 1.1, FGF22 binding 0.2, CASP6 VEID inh -5.7, INS-1E GSIS act 85.8* and ERAP1 HTS inh -1.3.
Screening COc1cc2c(cc1OC)C(c1ccc3c(c1)OCO3)CC(=O)N2 (stereo unspecified) returned SIRT5 inh -16.6, FGF22 binding 0.1, CASP6 VEID inh 0.6, INS-1E GSIS act 48.2 and ERAP1 HTS inh -3.6.
COc1ccc([C@H]2CN(CCc3ccccc3)C(=O)[C@@H]2CC(=O)Nc2ccccc2)cc1 was read as SIRT5 inh 17.7*, FGF22 binding -0.3, CASP6 VEID inh 1.4, INS-1E GSIS act -49.2 and ERAP1 HTS inh -1.9.
CCCCCCn1c(N)c(C#N)c2ccc([N+](=O)[O-])cc2c1=O was read as SIRT5 inh -5.1, FGF22 binding 0.1, CASP6 VEID inh 6.6, INS-1E GSIS act -6.5 and ERAP1 HTS inh -0.3.
`CCOC(=O)/C(C)=N/NC(=O)c1cccc([N+](=O)[O-])c1` gave SIRT5 inh 0.8, FGF22 binding 44.2*, CASP6 VEID inh -2.8, INS-1E GSIS act 9.1 and ERAP1 HTS inh -3.3.
For CC(Oc1ccc2c(-c3ccccc3)cc(=O)oc2c1)C(=O)NCCN1CCOCC1 (stereo unspecified) the results were SIRT5 inh -1.8, FGF22 binding 43.0*, CASP6 VEID inh 2.3, INS-1E GSIS act 10.3 and ERAP1 HTS inh 1.9.
Screening C[C@@H]1CN([C@H](C)CO)C(=O)c2cc(NS(=O)(=O)c3cn(C)cn3)ccc2O[C@H]1CN(C)CC1CCCCC1 returned SIRT5 inh 17.0*, FGF22 binding -0.1, CASP6 VEID inh 2.1, INS-1E GSIS act 3.5 and ERAP1 HTS inh -0.4.
For CCSc1nnc(CNC(=O)c2ccccc2F)n1-c1ccccc1OC the results were SIRT5 inh 2.4, FGF22 binding 43.5*, CASP6 VEID inh 3.5, INS-1E GSIS act 2.3 and ERAP1 HTS inh 4.3.
For COc1cc(CN2CC3(CN(C(C)=O)C3)c3c([nH]c4cc(OC)ccc34)[C@H]2CO)cc(OC)c1 the results were INS-1E GSIS act -2.1.
Screening O=S(=O)(c1ccc(Cl)cc1)n1c(Cc2ccccc2)nc2ccccc21 returned SIRT5 inh 11.4, FGF22 binding 0.3, CASP6 VEID inh -1.4, INS-1E GSIS act 2.0 and ERAP1 HTS inh -0.9.
Screening O=C(C[C@@H]1CC[C@@H](NS(=O)(=O)c2ccc(F)cc2)[C@@H](CO)O1)NC1CCC1 returned SIRT5 inh 1.0, FGF22 binding 0.1, CASP6 VEID inh -0.7, INS-1E GSIS act -13.0 and ERAP1 HTS inh -1.2.
CC(C)(C)C(=O)CNCC(=O)C(C)(C)C was read as SIRT5 inh 24.6*, FGF22 binding 0.7, CASP6 VEID inh -0.4, INS-1E GSIS act -0.1 and ERAP1 HTS inh -0.2.
Cc1cc(C)cc(N(C(=O)C(F)(F)F)C(C(=O)NC2CCCCC2)c2cccs2)c1 (stereo unspecified) was read as INS-1E GSIS act 47.1*.
For CNC(=S)NCC(O)c1ccc([N+](=O)[O-])cc1 (stereo unspecified) the results were SIRT5 inh -3.4, FGF22 binding 44.1*, CASP6 VEID inh -2.6, INS-1E GSIS act -6.8 and ERAP1 HTS inh -3.5.
For O=[N+]([O-])c1cccc(/C=N/Nc2cc(N3CCOCC3)ncn2)c1 the results were SIRT5 inh -4.7, FGF22 binding -0.1, CASP6 VEID inh -1.8, INS-1E GSIS act -4.2 and ERAP1 HTS inh -3.1.
C[C@@H]1CCCCO[C@H](CN(C)Cc2ccccc2)[C@@H](C)CN([C@@H](C)CO)C(=O)c2cc(NS(=O)(=O)c3cn(C)cn3)ccc2O1 was read as SIRT5 inh 1.9, CASP6 VEID inh -0.8, INS-1E GSIS act 25.0 and ERAP1 HTS inh 6.5.
Cc1ccc(S(=O)(=O)Nc2ccc3c(c2)C(=O)N([C@H](C)CO)C[C@H](C)[C@H](CN(C)Cc2ccc(C(F)(F)F)cc2)O3)cc1 was read as INS-1E GSIS act -14.3.
`COc1ccc2c3c(n(C)c2c1)[C@H](CO)N(CC1CC1)CC31CN(C(=O)c2ccccc2)C1` gave FGF22 binding 0.4, INS-1E GSIS act -15.8 and ERAP1 HTS inh -1.9.
